According to PubChem BioAssay AID1159580 (chemical genetic matrix, 2015):
Hit rate of the full screen: of about 5,500 compounds, about 2,000 (36%) were called active. Inconclusive results (about 18%) are left out. No stated cut-off is given here; in the data, active means normalized growth mostly below about 0.91 (no sharp cut-off); inconclusive means no clear call, values can overlap the other calls; inactive means mostly above about 0.92. This is one part of the list.

Assay: chemical genetic growth profiling, strain panel (AID 1159580);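 further: tested at 20 µM; growth read once vehicle control cultures reached saturation at 30 °C; 1 = growth at the plate median or of vehicle wells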
Conditions: S. cerevisiae deletion strains, growth OD
[1] = locus YDL101C, strain DUN1, stronger effect = lower value
[2] = locus YHR030C, strain SLT2, stronger effect = lower value

Measured: normalized growth

Cc1cc(C(=O)O/N=C(/N)c2ccc([N+](=O)[O-])o2)no1
active: locus YGR092W, strain DBF2, stronger effect = lower value 0.178 | [2] 0.218 | locus YLR113W, strain HOG1, stronger effect = lower value 0.757 | locus YOR231W, strain MKK1, stronger effect = lower value 0.567 | locus YPL256C, strain CLN2, stronger effect = lower value 0.741
inactive: locus YAR019C, strain CDC15, stronger effect = lower value 0.961 | locus YBL105C, strain PKC1, stronger effect = lower value 0.968 | locus YBR135W, strain CKS1, stronger effect = lower value 0.963 | locus YBR136W, strain MEC1, stronger effect = lower value 0.962 | locus YBR160W, strain CDC28, stronger effect = lower value 0.951 | locus YDL017W, strain CDC7, stronger effect = lower value 0.963 | locus YDL028C, strain MPS1, stronger effect = lower value 0.931 | [1] 0.964 | locus YDL108W, strain KIN28, stronger effect = lower value 0.949 | locus YDL132W, strain cdc53, stronger effect = lower value 0.968 | locus YDL214C, strain PRR2, stronger effect = lower value 0.887 | locus YDR052C, strain DBF4, stronger effect = lower value 0.919 | locus YDR054C, strain cdc34, stronger effect = lower value 0.991 | locus YDR226W, strain ADK1, stronger effect = lower value 0.927 | locus YDR477W, strain SNF1, stronger effect = lower value 0.918 | locus YER123W, strain YCK3, stronger effect = lower value 0.87 | locus YER133W, strain GLC7, stronger effect = lower value 0.963 | locus YFL009W, strain cdc4, stronger effect = lower value 0.97 | locus YFL029C, strain CAK1, stronger effect = lower value 0.965 | locus YFR003C, strain YPI1, stronger effect = lower value 0.955 | locus YFR019W, strain FAB1, stronger effect = lower value 0.877 | locus YFR028C, strain CDC14, stronger effect = lower value 0.938 | locus YGR040W, strain KSS1, stronger effect = lower value 0.848 | locus YGR052W, strain FMP48, stronger effect = lower value 0.869 | locus YHR079C, strain IRE1, stronger effect = lower value 0.832 | locus YHR082C, strain KSP1, stronger effect = lower value 0.892 | locus YHR205W, strain SCH9, stronger effect = lower value 0.745 | locus YIL147C, strain SLN1, stronger effect = lower value 0.946 | locus YJL095W, strain BCK1, stronger effect = lower value 0.796 | locus YJL128C, strain PBS2, stronger effect = lower value 0.895 | locus YJL157C, strain FAR1, stronger effect = lower value 0.914 | locus YJR016C, strain ILV3, stronger effect = lower value 0.953 | locus YJR066W, strain TOR1 (second series), stronger effect = lower value 0.822 | locus YJR066W, strain TOR1, stronger effect = lower value 0.809 | locus YKL048C, strain ELM1, stronger effect = lower value 0.831 | locus YKL067W, strain YNK1, stronger effect = lower value 0.868 | locus YKL101W, strain HSL1, stronger effect = lower value 0.83 | locus YKL193C, strain SDS22, stronger effect = lower value 0.962 | locus YKL203C, strain TOR2, stronger effect = lower value 0.99 | locus YLR133W, strain CKI1, stronger effect = lower value 0.894 | locus YLR403W, strain SFP1, stronger effect = lower value 0.927 | locus YML070W, strain DAK1, stronger effect = lower value 0.846 | locus YMR001C, strain CDC5, stronger effect = lower value 0.963 | locus YMR205C, strain PFK2 (second series), stronger effect = lower value 0.938 | locus YMR277W, strain FCP1, stronger effect = lower value 0.941 | locus YNL006W, strain LST8, stronger effect = lower value 0.979 | locus YNL020C, strain ARK1, stronger effect = lower value 0.885 | locus YNL161W, strain CBK1, stronger effect = lower value 0.967 | locus YNL183C, strain NPR1, stronger effect = lower value 0.898 | locus YNL207W, strain RIO2, stronger effect = lower value 0.948 | locus YNL222W, strain SSU72, stronger effect = lower value 0.957 | locus YNL307C, strain MCK1 (second series), stronger effect = lower value 0.825 | locus YOL078W, strain AVO1, stronger effect = lower value 0.952 | locus YOL136C, strain PFK27, stronger effect = lower value 0.873 | locus YOR061W, strain CKA2, stronger effect = lower value 0.866 | locus YOR119C, strain RIO1, stronger effect = lower value 0.888 | locus YOR329C, strain SCD5, stronger effect = lower value 0.965 | locus YPL031C, strain PHO85, stronger effect = lower value 0.92 | locus YPL153C, strain RAD53, stronger effect = lower value 0.949 | locus YPL204W, strain HRR25, stronger effect = lower value 0.946 | locus YPL209C, strain IPL1, stronger effect = lower value 0.964 | locus YPR025C, strain CCL1, stronger effect = lower value 0.97 | locus YPR106W, strain ISR1, stronger effect = lower value 0.936 | locus YPR111W, strain DBF20, stronger effect = lower value 0.896 | strain NNK1, stronger effect = lower value 0.94 | strain TSCII, stronger effect = lower value 0.965

N/C(=N\OC(=O)c1ccno1)c1ccc(C(F)(F)F)cc1
inactive: locus YAL013W, strain DEP1, stronger effect = lower value 0.951 | locus YBR229C, strain ROT2, stronger effect = lower value 0.992 | locus YCL061C, strain MRC1, stronger effect = lower value 0.974 | [1] 1.02 | locus YDR150W, strain NUM1, stronger effect = lower value 0.978 | locus YEL061C, strain CIN8, stronger effect = lower value 1 | locus YGR078C, strain PAC10, stronger effect = lower value 0.971 | locus YGR229C, strain SMI1, stronger effect = lower value 1.02 | [2] 0.888 | locus YHR087W, strain rtc3, stronger effect = lower value 0.966 | locus YJL187C, strain SWE1, stronger effect = lower value 0.993 | locus YJR043C, strain POL32, stronger effect = lower value 0.988 | locus YJR075W, strain HOC1, stronger effect = lower value 1.01 | locus YKL190W, strain CNB1, stronger effect = lower value 1.01 | locus YLR039C, strain RIC1, stronger effect = lower value 0.91 | locus YLR058C, strain SHM2 (second series), stronger effect = lower value 0.988 | locus YLR085C, strain ARP6, stronger effect = lower value 1.06 | locus YLR262C, strain YPT6, stronger effect = lower value 0.944 | locus YML094W, strain GIM5, stronger effect = lower value 0.95 | locus YMR219W, strain ESC1, stronger effect = lower value 0.996 | locus YMR263W, strain SAP30, stronger effect = lower value 0.98 | locus YMR307W, strain GAS1, stronger effect = lower value 1.17 | locus YNL153C, strain GIM3, stronger effect = lower value 0.973 | locus YNL298W, strain CLA4 (second series), stronger effect = lower value 0.949 | locus YNL322C, strain KRE1, stronger effect = lower value 0.987 | locus YNR030W, strain Alg12, stronger effect = lower value 0.939 | locus YOL006C, strain TOP1, stronger effect = lower value 0.939 | locus YPL055C, strain LGE1, stronger effect = lower value 0.839 | locus YPL241C, strain CIN2, stronger effect = lower value 1.03 | locus YPR135W, strain CTF4, stronger effect = lower value 0.82
